PubChem BioAssay AID652235 (Sanford-Burnham Center for Chemical Genomics, 2013)
The other results are listed elsewhere or left out. Unmarked numbers belong to inactive results. The source made the active and inactive calls.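 How the source made its calls: active means inhibition of at least 50% in the primary cell screen; inactive means the rest.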

Target: Matrix metalloproteinase-14 (Homo sapiens) (UniProt P50281)
Assay: retesting blockers of MT1-MMP activation – single concentration, fluorescence, HT1080 RFP-PRO-GFP cells, confirmation (AID 652235)
Conditions: GFP and RFP fluorescence ratio, overnight, at 20 µM, stronger effect = higher value

Which inhibition does the source give for `O=C(c1cccc(Cl)c1)N1CCN(Cc2ccccc2)CC1` here?
The inhibition was -1.11%.

How did the inhibition turn out when `O=C1CCCC(O)=C1N=Nc1ccc(S(=O)(=O)N2CCOCC2)cc1` was run?
The inhibition was 4.19%.

Which inhibition does the source give for `O=P(O)(CP(=O)(c1ccccc1)c1ccccc1)c1ccccc1` here?
Its inhibition is -1.14%.

With `COc1ccc(C)cc1Nc1nc(-c2c(C)[nH]c3ccccc23)cs1` as the compound, how does the inhibition read?
The inhibition was 4.82%.

`O=C(NNc1c2ccccc2nc2ccccc12)c1cc2ccccc2cc1O` was tested. Which inhibition did it give?
The inhibition was 52.9% (active).

How did the inhibition turn out when `CN=C1C=C/C(=N/N=c2\ccn(O)cc2C)C=C1C` was run?
Its inhibition is 43.7%.

`O=c1ccc2c(-c3ccccc3S(=O)(=O)O)c3ccc(O)c(O)c3oc-2c1O` was tested. Which inhibition did it give?
The inhibition was 48.5%.

With `Nc1ccc(Nc2ccccc2)cc1` as the compound, how does the inhibition read?
The inhibition was 12.6%.

For `Cc1cc2ccccc2n1CCNC(=O)COc1ccc2ccccc2c1`, which inhibition is on record?
Its inhibition is 6.16%.
